Compounds with a hit are over-represented: about 19% of the library has one in this group of screens.
Pf growth 96h = inhibits malaria parasite growth, 96 h; P. falciparum luciferase reporter growth, 96 h; Potency, µM (series often up to 28.7 µM), usual class: inhibitors; hit rate 6.9% among 320,000
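96 h incubation, 37 C, 5% CO2, of luciferase-reporter P. falciparum-infected RBCs (2% hematocrit, 0.05% parasitemia final) with test compounds; endpoint luminescence.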
AMA1-RON2 inh = AMA1-RON2 (P. falciparum) interaction inhibition. hit rate 0.2% among 360,000. AlphaScreen AMA1-biotinylated RON2 peptide binding. Potency, µM (doses to about 58.2 µM), hits mostly inhibitors. AID 720542; further: nearly all actives have a fitted effect of over 45% in size
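AMA1 (3D7) with his tag at 25 nM final met compounds first, then biotinylated RON2 peptide at 25 nM; detection used donor plus acceptor beads, 10 µg/mL apiece, read by AlphaScreen after 30 min at room temperature.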
Shiga inhibitor = inhibitors of Shiga toxin in Vero cells | Vero cells, Shiga toxin protein synthesis inhibition reporter | inhibition, % at 38.7 µM | hit rate 9.2% among 290,000 | AID 2315; in the data active means inhibition mostly above about 28%, no sharp cut-off; inactive means mostly below about 43%
Cycloheximide cs = counter-screen for Shiga toxin inhibitors: cycloheximide protein synthesis inhibition. cell reporter, cycloheximide protein synthesis inhibition counterscreen. max response, %. hit rate 12% among 300,000; in the data active means max response mostly above about 13%, no sharp cut-off; inactive means mostly below about 14%; further: read at 38.3 µM for the half of the compounds with a filed dose
SARS PLpro yeast = SARS-CoV PLP inhibition in yeast | S. cerevisiae expressing SARS-CoV PLpro, growth rescue | Potency, µM (top dose mostly 32.9 µM), most hits filed as activators | hit rate 0.19% among 330,000; calls by dose curve; further: nearly all actives have a fitted effect of over 55% in size
Pf growth 48h = inhibits P. falciparum growth in the first generation, 48 h; Potency, µM (series often up to 28.7 µM), most hits filed as inhibitors; AID 504832; P. falciparum luciferase growth in erythrocytes, 48 h; hit rate 5.9% among 310,000
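In quantitative HTS format, infected erythrocytes bearing luciferase-reporter parasites were treated for a single generation at 37 C. Luminescence after adding detection reagent served as the growth measure.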
A number is an active result; n = inactive; u = inconclusive; x = not tested or not shown; [ ] = remark or other dose. Unless noted, the call rests on the fitted dose curve; in most records, active means well fitted curve in the direction sought with a large enough effect; inconclusive means small, poorly fitted or top-dose-only effect, or another doubt; inactive means no such curve, though single readings can be large; an effect the other way counts as inactive or inconclusive.

SMILES | Pf growth 96h | AMA1-RON2 inh | Shiga inhibitor | Cycloheximide cs | SARS PLpro yeast | Pf growth 48h
CCN1/C(=C/c2ccc3cc(C)ccc3[n+]2CC)Sc2ccccc21 | n | n | n | n | n | 0.586µM
CCCCn1c(SCC(N)=O)nnc1-c1ccco1 | n | n | n | n | n | u
O=[N+]([O-])c1ccccc1/C=N/NC1=NS(=O)(=O)c2ccccc21 | n | n | n | n | n | u
CCOC(=O)c1c(CN2CCOCC2)n(-c2ccccc2)c2cc(Br)c(OC)cc12 | x | n | n | n | n | u
CS(=O)(=O)N1CCC(C(=O)NCc2ccncc2)CC1 | n | n | n | n | n | n
CCOC(=O)CNC(=O)C(CC(C)C)NC(=O)C1CCCCC1 (stereo unspecified) | u | n | n | n | n | x
Cc1cccc(C(=O)NNC(=O)c2ccc(Cl)cc2)c1O | n | n | 79.0 | 30.4 | n | n
Cc1ccc(C)c(N2CCN(C(=O)CNS(=O)(=O)c3cccs3)CC2)c1 | x | n | n | n | n | n
Cc1ccnc(N=Cc2nc(-c3ccccc3Br)oc2O)c1 | n | n | 118 | 27 | n | n
COc1ccc(C2OC(=O)Cc3cc(OC)c(OC)cc32)cc1 (stereo unspecified) | n | n | n | n | n | n
Cc1c(NC(=O)CN2C(=O)NC3(CCC(C)CC3)C2=O)c(=O)n(-c2ccccc2)n1C (stereo unspecified) | n | n | n | n | n | n
CC(=O)c1ccc(N=C2NC(=O)C(CO)(CO)S2)cc1 | u | n | n | n | n | n
Cc1oc(S(=O)(=O)N2CCCCC2)cc1NC(=O)Nc1ccc(Cl)cc1 | u | n | n | n | n | u
COc1ccc(C(C)(C)C)cc1NC(=O)c1ccoc1C | 12µM | n | n | n | n | 12µM
O=C(NNC(=O)c1ccccc1O)c1cccc(Br)c1 | n | n | 51.4 | 25.4 | n | n
CCc1nnc(NC(=O)CN2CCN(c3nc(-c4ccccc4)cs3)CC2)s1 | 9.3µM | n | n | n | n | 10µM
COc1ccccc1C1CC(=O)Oc2cc(C)c(Cl)c(C)c21 (stereo unspecified) | x | n | n | n | u | x
Cc1cccc(N2CCN(C(=O)CCNS(=O)(=O)c3cccs3)CC2C)c1 (stereo unspecified) | n | n | 65.5 | 15.6 | n | n
COc1cc(NC(=O)c2cccnc2Sc2ccc(C)c(C)c2)cc(OC)c1OC | 10µM | n[11.6 µM] | n | n | n | u
COc1ccc(Cl)cc1C(=O)Nc1ccc(NC(=O)C(C)C)cc1 | n | n | n | n | n | n
O=C(NC1=NCCS1)c1ccc(Cl)cc1 | u | n | 93.1 | 57.9 | n | n
O=C(C1=C[C@@H](c2ccc3c(c2)OCO3)C[C@@H](OCCCCO)O1)N1CCN(Cc2ccc3c(c2)OCO3)CC1 | 10µM | n | n | n | n | u
COc1cccc(-c2csc(N3CCN(C(=S)Nc4cccc(Cl)c4)CC3)n2)c1 | n | n | n | n | n | u
c1coc(CNc2nc(-c3ccncc3)cs2)c1 | n | n | 72 | 36 | n | n
O=C(N/N=C/c1cc([N+](=O)[O-])ccc1N1CCNCC1)c1ccc([N+](=O)[O-])cc1 | 4.15µM | n | n | n | n | u
SMILES | Pf growth 96h | AMA1-RON2 inh | Shiga inhibitor | Cycloheximide cs | SARS PLpro yeast | Pf growth 48h
CN1CCN(c2cc3c(cc2F)c(=O)c(C(=O)O)cn3-c2ccc(F)cc2)CC1 | 6.7µM | x | x | x | x | u
Cc1ccc(N2C(=O)C3CC(c4ccccc4)=C4C5C=CC(C6C(=O)N(c7ccc(C)cc7C)C(=O)C56)C4C3C2=O)c(C)c1 (stereo unspecified) | x | n | n | n | n | 2.08µM
Cc1cccc(C)c1NC(=O)CNC(=O)CCC(=O)c1cccs1 | n | n | n | n | n | n
CSC(=S)N/N=C(\C)c1ccccc1 | u | n | 50 | 28 | n | u
Cc1ccc(NS(=O)(=O)c2ccc(OCC(N)=O)cc2)cc1 | n | n | n | n | n | n[5.75 µM]
Cc1ccc(OC/C(=N\O)C(C)(C)C)c([N+](=O)[O-])c1 | n | n | 75.1 | 34.0 | n | n
CC(C)N1CCc2c(sc(NC(=O)c3ccc4ccccc4c3)c2C(N)=O)C1 | 9.28µM | n | n | n | n | 10.4µM
O=C(CSc1n[nH]c(=O)n1C1CC1)Nc1ccc(F)c(Cl)c1 | x | n | x | x | n | x
COc1ccc(C(=O)CNc2ccccc2CO)cc1 | n | n | 111 | 42 | n | n
CCCN(c1ccccc1C(=O)O)S(=O)(=O)c1ccc2c(c1)n(C)c(=O)n2C | 0.83µM | n | n | n | n | n
CN(C)Cc1c(C(C)(C)O)[nH]c2ccc(C(F)(F)F)cc12 | x | n | x | x | n | x
Cc1cc(C)nc(/N=C(\N)Nc2ccccc2-c2ccccc2)n1 | n | n | n | n | n | u
C/C(=C\C(=O)c1ccccc1)NNC(=O)c1ccc(Cl)cc1 | n | n | x | 22 | n | n
CCN(CC)C(=S)S | u | x | x | x | x | n
C=CCn1c(SCc2ccccc2C#N)nnc1-c1cc(Br)ccc1O | n | n | n | n | n | 2.33µM
O=C(NC1CCCCC1)c1nc2c(nnn2Cc2ccccc2Cl)c(=O)[nH]1 | n[5.75 µM] | n | n | n | n | n
CCOC(=O)CN1C(=O)S/C(=C/C=C/c2ccc(N(C)C)cc2)C1=O | n | u | n | 30 | n | n
Cc1ccsc1C(=O)N1CCCC(CO)(Cc2ccccc2F)C1 (stereo unspecified) | n | n | n | n | u | n
Cc1cccc(OCc2nc(-c3nonc3N)no2)c1C | u | n | 52.7 | 55.8 | n | n
COC(=O)c1cccc(Oc2nc3c(c(=O)n(C)c(=O)n3C)n2C(C)C)c1 | n | n | n | n | n | x
CC1CCN(CC2C(=O)O[C@@H]3C[C@@]4(C)CCC[C@H](C)C4=C[C@H]23)CC(C)(C)C1 (stereo partly specified) | u | n | n | n | n | u
O=[N+]([O-])c1ccc2c(c1)ncn2CCc1ccccc1 | 0.52µM | n | n | n | n | u
Nc1nc(-c2ccccn2)nc(N)c1Cc1ccccc1F | 5.2µM | n | 78 | 38 | n | u
O=C(Nc1ccc2nc(-c3ccc4nc[nH]c4c3)[nH]c2c1)c1cccs1 | u | u | n | n | n | 2.6µM
CCCOc1cccc(-c2cc(-c3n[nH]c(=S)n3CC)c3ccccc3n2)c1 | 3.7µM | n | n | n | n | 10.4µM

Screening data as filed in PubChem BioAssay.
